CR mimetic SO: reduction of superoxide in aged yeast, primary screen, HTS | S. cerevisiae aged cells, superoxide DHE fluorescence; hits give low values | superoxide response (% of plate mean), % at 10 µM | 330,000 compounds, 0.18% hits;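 active = superoxide response under a set limit, about three screen SD below normal, cut at about 65% in these data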;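 note: yeast aged for seven days with compound at 30 °C before DHE staining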
ABCB6 inh 2: ABCB6 transporter inhibitors, primary screen, K562-ABCB6 cells, flow cytometry, MLPCN library. K562-ABCB6 porphyrin accumulation, 1 h; hits give low values. fluorescence ratio to DMSO, % at 10 µM. 360,000 compounds, 0.19% hits. AID 602162, 2011;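 active = fluorescence ratio to DMSO below 75%, the collection mean minus 3 SD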;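 note: signal is porphyrin accumulated inside mitochondria; lower ratio means ABCB6 inhibition with less porphyrin fluorescence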
SKN-1 block: suppressors of acrylamide-induced Pgst-4::GFP reporter in worms, primary screen, SKN-1 inhibitor project, whole organism, uHTS, GFP/RFP fluorescence ratio, strain VP596. 360,000 compounds, 0.49% hits. C. elegans VP596 Pgst-4::GFP/RFP ratio, 24 h. inhibition, % at 21.8 µM;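 active = interference check ratio from 0.5 to 1.5 plus GFP to RFP signal ratio inhibition reaching or exceeding a fixed threshold, cut at about 30% in these data, passing the limit was not always enough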
Platelet DG rel: inhibitors of platelet dense granule secretion, primary screen, cell-based, MLPCN, human platelets. human platelet-rich plasma, SFLLRN dense granule ATP release, luminescence. inhibition, %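 (compounds screened at 7.5 µM in platelet-rich plasma)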. 300,000 compounds, 0.22% hits. AID 1663, 2009;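 active = mean replicate score, as percent of positive control, at or above 50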
VLA-4 inh: inhibition in human VLA-4 binding assay, primary screen, VLA-4 allosteric modulator project, MLPCN library, flow cytometry, VLA-4 expressing cells; inhibition, % (about 7 µM as worked out from the volumes in the protocol); 330,000 compounds, 0.2% hits; ligand binding flow cytometry; in the data active = inhibition above about 50%
Target sequence (P13612 whole entry, looked up): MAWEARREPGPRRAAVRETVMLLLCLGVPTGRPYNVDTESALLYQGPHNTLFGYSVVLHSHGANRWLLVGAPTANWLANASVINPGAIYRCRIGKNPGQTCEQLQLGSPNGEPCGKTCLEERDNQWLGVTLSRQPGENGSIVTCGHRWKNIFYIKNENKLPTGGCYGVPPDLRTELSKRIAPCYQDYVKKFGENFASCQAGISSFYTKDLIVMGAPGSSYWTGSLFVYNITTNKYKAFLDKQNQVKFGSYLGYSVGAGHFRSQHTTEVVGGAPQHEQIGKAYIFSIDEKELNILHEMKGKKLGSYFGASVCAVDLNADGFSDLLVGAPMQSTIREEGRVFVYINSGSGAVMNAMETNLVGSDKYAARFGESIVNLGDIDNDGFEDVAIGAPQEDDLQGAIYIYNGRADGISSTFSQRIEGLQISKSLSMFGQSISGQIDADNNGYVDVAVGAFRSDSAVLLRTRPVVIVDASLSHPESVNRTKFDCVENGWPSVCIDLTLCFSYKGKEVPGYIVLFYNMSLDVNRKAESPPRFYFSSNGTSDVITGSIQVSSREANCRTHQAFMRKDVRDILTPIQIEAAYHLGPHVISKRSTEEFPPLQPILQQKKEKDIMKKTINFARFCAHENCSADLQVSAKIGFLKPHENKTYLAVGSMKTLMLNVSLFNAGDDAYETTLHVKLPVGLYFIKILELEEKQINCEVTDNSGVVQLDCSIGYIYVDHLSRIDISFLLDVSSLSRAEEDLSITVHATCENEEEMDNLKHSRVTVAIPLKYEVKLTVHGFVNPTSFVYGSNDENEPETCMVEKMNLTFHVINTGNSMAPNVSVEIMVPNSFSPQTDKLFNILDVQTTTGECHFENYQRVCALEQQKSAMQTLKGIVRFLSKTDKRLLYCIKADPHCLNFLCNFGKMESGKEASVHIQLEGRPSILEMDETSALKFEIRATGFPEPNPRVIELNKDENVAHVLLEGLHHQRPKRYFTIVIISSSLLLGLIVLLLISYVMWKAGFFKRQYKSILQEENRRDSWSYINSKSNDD
Superoxide pick: superoxide lowering in aged yeast cells, confirmation, cherry picked compounds; superoxide response (% of plate), % at 10 µM; 850 compounds, 1% hits; shares compounds with CR mimetic SO; S. cerevisiae aging, superoxide DHE fluorescence; hits give low values;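 active = superoxide signal below 65% of the plate average of sample wells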;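 note: cells aged with compound for 7 days at 30 degrees C before staining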
DHE counter: DHE quenching or ROS scavenging interference in aged yeast, artefact control for yeast caloric restriction mimetic project, S. cerevisiae BY4741, flow cytometry | shares compounds with CR mimetic SO | DHE fluorescence; hits give low values | fluorescence response, % at 10 µM | 850 tested, under 10 active;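 active = fluorescence response below 15%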;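 note: lower means stronger quenching of DHE signal or ROS scavenging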
Large screens that a line does not name were inactive (follow-up assays come after a bar, where shown). Shown are actives, neighbours in structure and some others; about 1.2% of the full set was active somewhere.

Cc1ccc(C)c(Cn2c(C(=O)O)c(C=O)c3ccccc32)c1	none
C[C@@]12CC[C@@H](c3cc4c(cc3C1)OCO4)N2c1ccccc1	none (no result: CR mimetic SO, ABCB6 inh 2, Platelet DG rel, VLA-4 inh)
CNc1ccc2nc3ccccc3[n+](C)c2c1	CR mimetic SO 61.9 | Superoxide pick 61.6 | DHE counter inactive
C[C@]12CCC3[C@@H](CC[C@@H]4C[C@H](O)CC[C@]34C)[C@@H]1CCC2=O (some centres not stated)	none (no result: Platelet DG rel)
C[C@]12CCC(=O)C[C@H]1CC[C@@H]1[C@@H]2CC[C@]2(C)[C@@H](O)CC[C@@H]12	none (no result: ABCB6 inh 2, SKN-1 block, Platelet DG rel) | Superoxide pick inactive | DHE counter inactive
CC(C)(C)c1ccc(C(=O)C2CCCN(Cc3ccon3)C2)cc1 (configuration not stated)	none
CC(C)(C)n1nnnc1C(c1ccccc1)N1CCC2(CC1)C(=O)NCN2c1ccccc1 (configuration not stated)	none (no result: CR mimetic SO, Platelet DG rel, VLA-4 inh)
C[C@]12CCC3C(C[C@@H](O)[C@H]4C[C@@H](O)CC[C@]34C)C1CC[C@@H]2O (some centres not stated)	none (no result: Platelet DG rel) | Superoxide pick inactive | DHE counter inactive
CC(C)(C)c1ccc(C(=O)C2CCCN(C3CCC3)C2)cc1 (configuration not stated)	CR mimetic SO 64.7 | Superoxide pick inactive | DHE counter inactive
CC12CCC3C(CCCC4CC(=O)CCC43C)C1CCC2O (configuration not stated)	none (no result: CR mimetic SO, Platelet DG rel, VLA-4 inh)
CCOC(=O)[C@]12Cc3c(cc(OC)c(OC)c3OC)[C@H]1N(C1CCCCC1)C(=O)c1ccccc12	none (no result: CR mimetic SO, Platelet DG rel, VLA-4 inh)
O=C(OCc1ccccc1)N1CCC2CC1c1cc(N3Cc4ccccc4-n4nncc4C3)ccc12 (configuration not stated)	none (no result: CR mimetic SO, Platelet DG rel, VLA-4 inh)
C1=NCCCN2CCCCC12 (configuration not stated)	none (no result: CR mimetic SO, Platelet DG rel, VLA-4 inh)
C[C@]12CCC(=O)C=C1CCC1C2CC[C@@]2(C)C1CC[C@@H]2O (some centres not stated)	none (no result: Platelet DG rel)
Brc1ccc2c(c1)-n1nncc1CN(CC1CCCCC1)C2	none (no result: CR mimetic SO, Platelet DG rel, VLA-4 inh)
COc1ccc(-n2c(O)c(C(C)=NCC3CCCO3)c(=O)[nH]c2=O)cc1 (configuration not stated)	CR mimetic SO 55.8 | Superoxide pick inactive | DHE counter inactive
N#CC12c3ccccc3C(=O)N1Cc1cnnn1-c1ccccc12 (configuration not stated)	none (no result: CR mimetic SO, Platelet DG rel, VLA-4 inh)
Cc1ccc[n+](CC(O)Cn2c3ccccc3c3ccccc32)c1 (configuration not stated)	CR mimetic SO 52.3 | Superoxide pick inactive | DHE counter inactive
C[C@]12CCC3C(CC[C@@H]4[C@H]5O[C@H]5CC[C@]34C)C1CC[C@@H]2O (some centres not stated)	none (no result: CR mimetic SO, Platelet DG rel, VLA-4 inh) | Superoxide pick inactive | DHE counter inactive
C[C@]12CCC3C(CC[C@H]4C[C@@H](O)CC[C@]34C)C1CCC2=O (some centres not stated)	CR mimetic SO 63 (no result: Platelet DG rel) | Superoxide pick inactive | DHE counter inactive
O=c1[nH]c2ccccc2n1C1CCN(C(c2ccccc2OC(F)(F)F)c2nnnn2Cc2ccccc2)CC1 (configuration not stated)	none (no result: CR mimetic SO, Platelet DG rel, VLA-4 inh)
CO[C@H]1C=CCCC=CC(=O)O[C@H]([C@H](C)C(=O)CCCC2CC(=O)NC(=O)C2)C(C)=C[C@@H](C)[C@@H]1O	none (no result: CR mimetic SO, Platelet DG rel, VLA-4 inh)

Screening results as filed in PubChem BioAssay.
